# In article PMC7862700, “An all-to-all approach to the identification of sequence-specific readers for epigenetic DNA modifications on cytosine”:
# Legend:
# Test in all cases: DAPPL (digital affinity profiling via proximity ligation, sequencing); 10 mM Tris-HCl pH 7.5, 50 mM NaCl, 1 mM DTT, 4% glycerol, room temperature, 30 min; GST-TFs on glutathione beads, 16-mer random dsDNA library, 0.1% formaldehyde crosslink after washing; high values mean tight binding
# FLI1 = target: T1, FLI1 (Homo sapiens, UniProt Q01543 1-452); details: protein: recombinant; tags: N-terminal GST; dsDNA, one strand shown
# T1 sequence: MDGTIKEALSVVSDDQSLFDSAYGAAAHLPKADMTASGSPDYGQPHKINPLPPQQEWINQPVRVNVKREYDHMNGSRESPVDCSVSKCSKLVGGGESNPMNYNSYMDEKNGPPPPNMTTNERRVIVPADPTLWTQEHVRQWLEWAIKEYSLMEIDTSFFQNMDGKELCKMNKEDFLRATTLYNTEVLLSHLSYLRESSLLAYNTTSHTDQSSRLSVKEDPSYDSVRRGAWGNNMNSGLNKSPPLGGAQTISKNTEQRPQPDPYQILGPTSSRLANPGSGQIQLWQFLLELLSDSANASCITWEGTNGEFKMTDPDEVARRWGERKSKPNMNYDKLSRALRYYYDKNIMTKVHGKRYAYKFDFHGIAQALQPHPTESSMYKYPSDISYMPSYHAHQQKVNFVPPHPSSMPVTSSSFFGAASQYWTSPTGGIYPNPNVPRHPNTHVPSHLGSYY
# Summary of the method: (§1)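 Human transcription factors were made in yeast as GST fusions, captured on glutathione beads and barcoded with DNA. With a tag-only sample included, the pool was incubated with 200 nmole of a random double-stranded 16-mer DNA library in Tris/NaCl/DTT/glycerol buffer at room temperature for 30 min, then crosslinked with 0.1% formaldehyde after washing, ligated by proximity, amplified and sequenced. For binding signal, each hexamer's read frequency for a factor is divided by its frequency for the tag-only sample.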
# ELK1 = target: T2, ELK1 (Homo sapiens, UniProt P19419 1-428); details: protein: recombinant; tags: N-terminal GST; dsDNA, one strand shown
# T2 sequence: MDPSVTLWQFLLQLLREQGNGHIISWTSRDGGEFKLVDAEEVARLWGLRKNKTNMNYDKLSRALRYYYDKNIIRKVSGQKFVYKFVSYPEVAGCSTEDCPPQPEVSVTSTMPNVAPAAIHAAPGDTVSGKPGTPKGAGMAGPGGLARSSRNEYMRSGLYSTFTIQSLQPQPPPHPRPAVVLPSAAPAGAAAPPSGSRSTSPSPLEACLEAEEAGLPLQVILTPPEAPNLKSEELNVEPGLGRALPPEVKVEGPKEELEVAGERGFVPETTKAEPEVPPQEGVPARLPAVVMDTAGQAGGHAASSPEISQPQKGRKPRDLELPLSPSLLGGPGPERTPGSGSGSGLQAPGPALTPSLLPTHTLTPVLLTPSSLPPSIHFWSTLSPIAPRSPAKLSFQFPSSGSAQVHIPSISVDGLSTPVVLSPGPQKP
# Summary of the method: as §1
# GABPA = target: T3, GABPA (Homo sapiens, UniProt Q06546 1-454); details: protein: recombinant; tags: N-terminal GST; dsDNA, one strand shown
# T3 sequence: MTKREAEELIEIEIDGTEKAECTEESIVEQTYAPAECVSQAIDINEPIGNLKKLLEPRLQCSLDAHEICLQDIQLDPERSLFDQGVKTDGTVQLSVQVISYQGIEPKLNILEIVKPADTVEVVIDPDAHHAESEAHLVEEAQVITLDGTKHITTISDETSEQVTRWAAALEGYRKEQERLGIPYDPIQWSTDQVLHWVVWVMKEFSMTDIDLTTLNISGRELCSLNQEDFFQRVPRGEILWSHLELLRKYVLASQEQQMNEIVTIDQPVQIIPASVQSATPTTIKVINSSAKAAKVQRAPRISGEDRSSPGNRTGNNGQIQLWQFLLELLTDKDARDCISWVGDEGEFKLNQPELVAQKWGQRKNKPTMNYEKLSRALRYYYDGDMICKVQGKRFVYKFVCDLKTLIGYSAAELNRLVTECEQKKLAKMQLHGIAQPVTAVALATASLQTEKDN
# Summary of the method: as §1
# ERG = target: T4, ERG (Homo sapiens, UniProt P11308 1-479); details: protein: recombinant; tags: N-terminal GST; dsDNA, one strand shown
# T4 sequence: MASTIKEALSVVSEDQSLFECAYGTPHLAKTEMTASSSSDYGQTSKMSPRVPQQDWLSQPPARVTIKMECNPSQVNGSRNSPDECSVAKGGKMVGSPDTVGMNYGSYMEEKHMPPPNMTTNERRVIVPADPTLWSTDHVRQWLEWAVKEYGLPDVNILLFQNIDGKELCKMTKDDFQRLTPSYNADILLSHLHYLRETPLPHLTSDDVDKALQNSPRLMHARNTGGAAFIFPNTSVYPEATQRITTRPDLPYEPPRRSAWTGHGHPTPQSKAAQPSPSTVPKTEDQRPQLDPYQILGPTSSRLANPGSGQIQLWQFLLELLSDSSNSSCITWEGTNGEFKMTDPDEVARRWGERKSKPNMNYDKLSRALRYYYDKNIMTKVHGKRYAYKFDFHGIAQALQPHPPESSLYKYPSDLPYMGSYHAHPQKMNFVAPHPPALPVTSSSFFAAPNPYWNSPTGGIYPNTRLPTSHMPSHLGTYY
# Summary of the method: as §1
# ELF1 = ELF1 (Homo sapiens, UniProt P32519 1-619); details: protein: recombinant; tags: N-terminal GST; dsDNA, one strand shown
# Sequence of ELF1 (P32519 whole entry): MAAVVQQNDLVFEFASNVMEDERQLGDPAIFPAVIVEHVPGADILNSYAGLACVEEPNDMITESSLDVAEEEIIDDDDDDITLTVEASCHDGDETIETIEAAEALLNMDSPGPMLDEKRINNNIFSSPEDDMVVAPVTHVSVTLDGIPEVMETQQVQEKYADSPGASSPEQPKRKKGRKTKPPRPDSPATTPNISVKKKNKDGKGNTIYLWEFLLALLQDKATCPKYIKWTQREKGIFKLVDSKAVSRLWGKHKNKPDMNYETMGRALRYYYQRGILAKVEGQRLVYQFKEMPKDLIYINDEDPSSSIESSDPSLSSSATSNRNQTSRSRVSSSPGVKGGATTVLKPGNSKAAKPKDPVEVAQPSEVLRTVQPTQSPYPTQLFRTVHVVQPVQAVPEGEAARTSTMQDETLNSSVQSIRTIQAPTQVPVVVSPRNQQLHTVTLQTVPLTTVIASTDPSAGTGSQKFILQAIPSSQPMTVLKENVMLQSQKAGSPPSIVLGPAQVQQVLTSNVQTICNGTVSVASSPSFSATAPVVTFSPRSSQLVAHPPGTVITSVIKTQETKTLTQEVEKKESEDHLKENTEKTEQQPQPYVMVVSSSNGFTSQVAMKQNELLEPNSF
# Summary of the method: as §1
# EHF = target: T5, EHF (Homo sapiens, UniProt Q9NZC4 1-300); details: protein: recombinant; tags: N-terminal GST; dsDNA, one strand shown
# T5 sequence: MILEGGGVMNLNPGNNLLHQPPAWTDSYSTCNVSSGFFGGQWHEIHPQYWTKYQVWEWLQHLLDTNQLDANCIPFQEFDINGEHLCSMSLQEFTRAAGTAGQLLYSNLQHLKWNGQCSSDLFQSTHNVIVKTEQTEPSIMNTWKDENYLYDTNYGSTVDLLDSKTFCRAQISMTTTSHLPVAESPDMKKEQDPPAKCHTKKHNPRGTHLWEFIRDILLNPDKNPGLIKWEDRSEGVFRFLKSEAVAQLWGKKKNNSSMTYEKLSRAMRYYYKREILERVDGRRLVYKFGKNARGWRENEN
# Summary of the method: as §1
# SPI1 = SPI1 (Homo sapiens, UniProt P17947 1-270); details: protein: recombinant; tags: N-terminal GST; dsDNA, one strand shown
# Summary of the method: as §1
# SPIB = SPIB (Homo sapiens, UniProt Q01892 1-262); details: protein: recombinant; tags: N-terminal GST; dsDNA, one strand shown
# Sequence of SPIB (Q01892 whole entry): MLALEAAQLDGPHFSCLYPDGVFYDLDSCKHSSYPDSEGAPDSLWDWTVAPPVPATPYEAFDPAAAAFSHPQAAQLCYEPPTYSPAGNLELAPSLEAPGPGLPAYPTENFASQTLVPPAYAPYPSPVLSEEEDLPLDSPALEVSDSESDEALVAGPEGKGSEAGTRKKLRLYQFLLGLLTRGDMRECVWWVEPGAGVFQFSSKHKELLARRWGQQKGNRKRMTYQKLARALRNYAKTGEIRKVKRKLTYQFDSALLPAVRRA
# Summary of the method: as §1
# ELK3 = target: T6, ELK3 (Homo sapiens, UniProt P41970 1-407); details: protein: recombinant; tags: N-terminal GST; dsDNA, one strand shown
# T6 sequence: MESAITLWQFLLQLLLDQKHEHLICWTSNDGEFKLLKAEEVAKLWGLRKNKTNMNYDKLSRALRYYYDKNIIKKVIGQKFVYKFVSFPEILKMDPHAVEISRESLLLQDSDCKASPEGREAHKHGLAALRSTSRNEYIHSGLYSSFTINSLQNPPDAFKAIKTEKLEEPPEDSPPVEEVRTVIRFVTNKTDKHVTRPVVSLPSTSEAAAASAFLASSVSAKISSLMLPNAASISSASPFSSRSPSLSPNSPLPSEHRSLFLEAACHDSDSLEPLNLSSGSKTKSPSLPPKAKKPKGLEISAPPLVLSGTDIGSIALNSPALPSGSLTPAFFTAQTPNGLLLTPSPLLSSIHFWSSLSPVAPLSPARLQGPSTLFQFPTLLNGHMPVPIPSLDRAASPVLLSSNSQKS
# Summary of the method: as §1
# FEV = target: T7, FEV (Homo sapiens, UniProt Q99581 1-238); details: protein: recombinant; tags: N-terminal GST; dsDNA, one strand shown
# T7 sequence: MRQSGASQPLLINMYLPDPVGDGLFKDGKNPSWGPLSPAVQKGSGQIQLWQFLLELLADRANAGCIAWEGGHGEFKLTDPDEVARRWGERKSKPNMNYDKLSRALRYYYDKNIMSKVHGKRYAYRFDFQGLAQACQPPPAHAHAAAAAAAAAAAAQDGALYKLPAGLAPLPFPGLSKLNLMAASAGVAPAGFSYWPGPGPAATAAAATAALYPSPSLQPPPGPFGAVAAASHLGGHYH
# Summary of the method: as §1
# ETV5 = ETV5 (Homo sapiens, UniProt P41161 1-510); details: protein: recombinant; tags: N-terminal GST; dsDNA, one strand shown
# Sequence of ETV5 (P41161 whole entry): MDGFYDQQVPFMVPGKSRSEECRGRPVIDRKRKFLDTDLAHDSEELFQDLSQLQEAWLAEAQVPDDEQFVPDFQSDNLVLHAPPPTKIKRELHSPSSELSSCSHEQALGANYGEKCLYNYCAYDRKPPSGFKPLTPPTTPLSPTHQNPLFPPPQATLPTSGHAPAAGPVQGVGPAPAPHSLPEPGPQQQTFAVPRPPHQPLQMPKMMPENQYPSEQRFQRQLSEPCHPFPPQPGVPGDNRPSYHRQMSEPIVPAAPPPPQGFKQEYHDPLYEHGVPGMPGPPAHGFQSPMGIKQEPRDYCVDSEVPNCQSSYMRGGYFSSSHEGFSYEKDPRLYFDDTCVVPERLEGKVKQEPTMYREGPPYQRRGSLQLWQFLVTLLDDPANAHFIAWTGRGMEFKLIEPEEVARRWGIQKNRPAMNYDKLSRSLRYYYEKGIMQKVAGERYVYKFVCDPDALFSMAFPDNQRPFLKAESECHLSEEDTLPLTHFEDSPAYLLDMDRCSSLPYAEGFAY
# Summary of the method: as §1
# HSF1 = HSF1 (Homo sapiens, UniProt Q00613 1-529); details: protein: recombinant; tags: N-terminal GST; chain copies: 3; dsDNA, one strand shown
# Sequence of HSF1 (Q00613 whole entry): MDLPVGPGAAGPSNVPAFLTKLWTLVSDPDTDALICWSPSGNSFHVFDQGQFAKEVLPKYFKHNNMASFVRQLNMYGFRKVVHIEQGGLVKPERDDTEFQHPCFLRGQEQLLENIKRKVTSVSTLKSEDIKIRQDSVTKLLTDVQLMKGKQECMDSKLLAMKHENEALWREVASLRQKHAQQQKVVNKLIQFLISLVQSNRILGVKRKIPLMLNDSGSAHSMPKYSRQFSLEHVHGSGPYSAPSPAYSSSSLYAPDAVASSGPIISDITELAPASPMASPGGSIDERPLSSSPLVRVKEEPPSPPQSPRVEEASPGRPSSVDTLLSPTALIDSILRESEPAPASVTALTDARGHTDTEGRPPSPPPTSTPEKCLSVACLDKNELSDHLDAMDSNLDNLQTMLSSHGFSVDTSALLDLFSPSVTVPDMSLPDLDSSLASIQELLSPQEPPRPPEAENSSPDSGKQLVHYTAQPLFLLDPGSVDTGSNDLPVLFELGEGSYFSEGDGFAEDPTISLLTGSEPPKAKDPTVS
# Summary of the method: as §1
# SPIC = target: T8, SPIC (Homo sapiens, UniProt Q8N5J4 1-248); details: protein: recombinant; tags: N-terminal GST; dsDNA, one strand shown
# T8 sequence: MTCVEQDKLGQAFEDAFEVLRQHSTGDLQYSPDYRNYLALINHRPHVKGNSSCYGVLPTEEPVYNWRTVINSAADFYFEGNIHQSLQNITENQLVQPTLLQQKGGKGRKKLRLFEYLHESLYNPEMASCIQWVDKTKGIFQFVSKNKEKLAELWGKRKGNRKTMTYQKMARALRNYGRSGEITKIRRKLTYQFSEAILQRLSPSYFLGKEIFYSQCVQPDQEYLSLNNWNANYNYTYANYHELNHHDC
# Summary of the method: as §1
# ELF4 = ELF4 (Homo sapiens, UniProt Q99607 1-663); details: protein: recombinant; tags: N-terminal GST; dsDNA, one strand shown
# Sequence of ELF4 (Q99607 whole entry): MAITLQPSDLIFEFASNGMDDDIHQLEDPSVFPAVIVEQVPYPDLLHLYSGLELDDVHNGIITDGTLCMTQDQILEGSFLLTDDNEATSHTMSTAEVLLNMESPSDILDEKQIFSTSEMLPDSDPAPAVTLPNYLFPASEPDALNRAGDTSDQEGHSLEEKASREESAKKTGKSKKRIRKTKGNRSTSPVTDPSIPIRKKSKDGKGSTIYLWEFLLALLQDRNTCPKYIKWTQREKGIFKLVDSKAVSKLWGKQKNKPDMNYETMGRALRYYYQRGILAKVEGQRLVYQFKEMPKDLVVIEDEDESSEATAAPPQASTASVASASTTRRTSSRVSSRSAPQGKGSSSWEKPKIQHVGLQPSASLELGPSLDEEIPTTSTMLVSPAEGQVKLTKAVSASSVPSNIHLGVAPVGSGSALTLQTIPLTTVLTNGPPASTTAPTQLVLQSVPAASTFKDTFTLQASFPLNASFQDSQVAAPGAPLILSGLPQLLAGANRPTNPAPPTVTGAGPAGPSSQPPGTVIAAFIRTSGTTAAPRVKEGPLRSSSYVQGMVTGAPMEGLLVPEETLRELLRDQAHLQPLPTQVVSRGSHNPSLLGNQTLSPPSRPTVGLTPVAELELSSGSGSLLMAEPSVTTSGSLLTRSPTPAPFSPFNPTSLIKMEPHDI
# Summary of the method: as §1
# ELK4 = target: T9, ELK4 (Homo sapiens, UniProt P28324-2 1-405); details: protein: recombinant; tags: N-terminal GST; dsDNA, one strand shown
# T9 sequence: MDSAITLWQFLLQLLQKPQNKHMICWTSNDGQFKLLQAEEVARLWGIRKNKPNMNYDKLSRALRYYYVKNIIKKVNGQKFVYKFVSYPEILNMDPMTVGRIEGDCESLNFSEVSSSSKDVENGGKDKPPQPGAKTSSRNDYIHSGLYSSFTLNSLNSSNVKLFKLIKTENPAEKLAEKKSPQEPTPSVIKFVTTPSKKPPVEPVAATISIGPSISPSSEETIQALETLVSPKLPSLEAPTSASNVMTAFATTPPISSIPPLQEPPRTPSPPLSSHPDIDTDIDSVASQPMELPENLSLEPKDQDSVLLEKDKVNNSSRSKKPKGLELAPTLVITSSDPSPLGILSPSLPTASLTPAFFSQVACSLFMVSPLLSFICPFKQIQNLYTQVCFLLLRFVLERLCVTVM
# Summary of the method: as §1
# ETV2 = target: T10, ETV2 (Homo sapiens, UniProt O00321 1-342); details: protein: recombinant; tags: N-terminal GST; dsDNA, one strand shown
# T10 sequence: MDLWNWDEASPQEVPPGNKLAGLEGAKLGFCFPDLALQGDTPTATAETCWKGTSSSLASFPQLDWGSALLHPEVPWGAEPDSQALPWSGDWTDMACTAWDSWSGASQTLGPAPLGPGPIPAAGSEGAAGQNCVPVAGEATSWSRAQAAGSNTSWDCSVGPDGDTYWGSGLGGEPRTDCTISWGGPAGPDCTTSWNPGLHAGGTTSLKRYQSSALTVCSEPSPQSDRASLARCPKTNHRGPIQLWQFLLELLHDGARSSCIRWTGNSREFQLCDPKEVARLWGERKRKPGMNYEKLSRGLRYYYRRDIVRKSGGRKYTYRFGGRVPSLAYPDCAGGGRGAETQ
# Summary of the method: as §1
# ELF3 = target: T11, ELF3 (Homo sapiens, UniProt P78545 1-371); details: protein: recombinant; tags: N-terminal GST; dsDNA, one strand shown
# T11 sequence: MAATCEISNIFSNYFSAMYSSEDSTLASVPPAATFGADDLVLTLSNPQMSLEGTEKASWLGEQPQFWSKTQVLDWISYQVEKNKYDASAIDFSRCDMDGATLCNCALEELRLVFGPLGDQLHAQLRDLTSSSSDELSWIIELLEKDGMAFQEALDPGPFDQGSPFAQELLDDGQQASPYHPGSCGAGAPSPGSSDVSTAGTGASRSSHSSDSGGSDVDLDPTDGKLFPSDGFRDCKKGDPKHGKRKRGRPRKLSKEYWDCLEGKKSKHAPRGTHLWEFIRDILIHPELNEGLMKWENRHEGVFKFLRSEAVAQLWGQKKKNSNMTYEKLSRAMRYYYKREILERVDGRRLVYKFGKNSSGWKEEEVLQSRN
# Summary of the method: as §1
# CRX = CRX (Homo sapiens, UniProt O43186 1-299); details: protein: recombinant; tags: N-terminal GST; dsDNA, one strand shown
# Sequence of CRX (O43186 whole entry): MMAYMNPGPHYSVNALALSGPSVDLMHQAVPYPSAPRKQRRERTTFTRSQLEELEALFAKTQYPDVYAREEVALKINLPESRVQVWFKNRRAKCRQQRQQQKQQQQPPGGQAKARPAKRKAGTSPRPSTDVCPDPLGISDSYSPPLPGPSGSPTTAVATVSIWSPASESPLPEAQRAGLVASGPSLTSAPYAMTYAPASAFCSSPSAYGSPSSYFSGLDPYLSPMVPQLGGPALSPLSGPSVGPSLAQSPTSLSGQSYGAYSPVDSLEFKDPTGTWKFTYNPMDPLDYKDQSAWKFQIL
# Summary of the method: as §1
# ETV1 = ETV1 (Homo sapiens, UniProt P50549 1-477); details: protein: recombinant; tags: N-terminal GST; dsDNA, one strand shown
# Sequence of ETV1 (P50549 whole entry): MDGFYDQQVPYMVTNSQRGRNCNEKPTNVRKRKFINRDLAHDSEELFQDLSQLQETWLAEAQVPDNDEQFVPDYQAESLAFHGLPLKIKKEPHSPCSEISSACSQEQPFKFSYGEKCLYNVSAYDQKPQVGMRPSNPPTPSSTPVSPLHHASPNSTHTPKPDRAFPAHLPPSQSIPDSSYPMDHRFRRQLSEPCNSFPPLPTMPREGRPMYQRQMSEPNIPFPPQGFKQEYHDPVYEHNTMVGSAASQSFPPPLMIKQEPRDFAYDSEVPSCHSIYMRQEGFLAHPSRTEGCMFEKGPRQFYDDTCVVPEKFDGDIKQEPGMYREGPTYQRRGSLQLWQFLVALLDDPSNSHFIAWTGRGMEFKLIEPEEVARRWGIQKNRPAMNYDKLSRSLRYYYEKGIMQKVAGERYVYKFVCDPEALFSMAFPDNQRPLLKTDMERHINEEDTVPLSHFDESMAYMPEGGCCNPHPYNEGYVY
# Summary of the method: as §1
sequence,measurement,setting,value
ACTGAA,binding signal,FLI1,"1.07 fold enrichment (6-mer frequency, TF over GST control)"
same,binding signal,ELK1,"1.27 fold enrichment (6-mer frequency, TF over GST control)"
same,binding signal,GABPA,"1.24 fold enrichment (6-mer frequency, TF over GST control)"
same,binding signal,ERG,"1.11 fold enrichment (6-mer frequency, TF over GST control)"
same,binding signal,ELF1,"1.2 fold enrichment (6-mer frequency, TF over GST control)"
same,binding signal,EHF,"1.1 fold enrichment (6-mer frequency, TF over GST control)"
same,binding signal,SPI1,"1.23 fold enrichment (6-mer frequency, TF over GST control)"
same,binding signal,SPIB,"1.07 fold enrichment (6-mer frequency, TF over GST control)"
same,binding signal,ELK3,"1.09 fold enrichment (6-mer frequency, TF over GST control)"
same,binding signal,FEV,"1.19 fold enrichment (6-mer frequency, TF over GST control)"
same,binding signal,ETV5,"1.19 fold enrichment (6-mer frequency, TF over GST control)"
same,binding signal,HSF1,"1.08 fold enrichment (6-mer frequency, TF over GST control)"
same,binding signal,SPIC,"1.31 fold enrichment (6-mer frequency, TF over GST control)"
same,binding signal,ELF4,"1.13 fold enrichment (6-mer frequency, TF over GST control)"
same,binding signal,ELK4,"1.16 fold enrichment (6-mer frequency, TF over GST control)"
same,binding signal,ETV2,"1.05 fold enrichment (6-mer frequency, TF over GST control)"
same,binding signal,ELF3,"1.37 fold enrichment (6-mer frequency, TF over GST control)"
same,binding signal,CRX,"1.04 fold enrichment (6-mer frequency, TF over GST control)"
same,binding signal,ETV1,"1.19 fold enrichment (6-mer frequency, TF over GST control)"
